Source: ChEMBL document CHEMBL3988442, “University of Dundee, Small-Polar-MMV Screening Library” (2021)
Screen size: about 85,000 compounds; about 440 (0.52%) showed an effect of 50% or more. The full list was thinned out, with strong results kept by preference.

Test: In vitro enzyme assay to detect hydrolysis of chlorophenol red-beta-D-[…] directly proportional to the number of Toxoplasma stably expressing beta-galactosidase
Type: functional, organism-based, Toxoplasma gondii
Set-up: scale not given: in the data most compounds retested in dose-response had high values

Compound	Percent Effect (50 µM) [%]	Percent Effect (10 µM) [%]
CC(=O)Nc1nc(CC(=O)NCc2ccco2)cs1	-28.1	–
C1CC(C2CNC2)CCO1	67.45	–
COc1ccc(C2CCCN2c2ccnc(C)c2Cl)c(OC)c1 (stereo not given)	–	50.91
COc1ccc(Nc2nc3c(C)nn(C)c3c(=O)n2C)cc1	–	8.6
COc1c(CNCCS(C)(=O)=O)c(C)nn1C	3.832	–
Cc1ccc(F)cc1NC(=O)C(C)Nc1cnn(C)c1 (stereo not given)	17.75	–
CCc1ccc(CN2CCOCC(CO)C2)nc1 (stereo not given)	13.26	–
Cc1cccc(C(=O)Nc2c(C(=O)N(C)C)nn(C)c2C)c1	–	18.52
Cc1cc(C)nc(NC(=O)C(C)C)n1	3.231	–
N#Cc1cc(F)c(S(=O)(=O)NCCN)c(F)c1	-7.913	–
Cc1cc(NC(=O)NCc2cccnc2OC2CCCC2)n(C)n1	–	-3.087
CCc1ccccc1-n1c(CNC)n[nH]c1=O	9.34	–
COc1cccc(NC(=O)CN2CCCNCC2)c1	-7.679	–
CN1CCC(NC(=O)c2cc3ccccc3s2)C1=O (stereo not given)	52.45	–
Cc1[nH]/c(=N\C(=O)c2csc(NCC(C)C)n2)sc1C	–	92.95
Cc1ccc(-c2[nH]c3ccccc3c2C(=O)O)c(C)c1	–	-0.6823
CN(CCC1CCCO1)Cc1ccc(N(C)C)nc1 (stereo not given)	6.718	–
CN(C)[C@H]1CCCCN(C(=O)Cn2cc(Cl)cn2)C1	95.45	–
CCOc1ncccc1C(=O)N1CCCN(C)CC1	3.231	–
CCC(CNC(=O)Nc1cc(C)nn1C)N1CCCC1 (stereo not given)	-4.617	–
Clc1ccc2nc(N3CCC(NCCCC4CCOC4)CC3)sc2c1 (stereo not given)	–	-1.385
N#CCCNC(=O)CN1CCCCCC1	-10.45	–
Cc1ccc(CNC(=O)C2CCCCC(=O)N2)o1 (stereo not given)	50.04	–
COC(C(=O)NC1(C)CCOCC1)c1ccccc1 (stereo not given)	-2.025	–
O=C(NCCNc1ncccn1)C1CC(=O)N(Cc2ccccn2)C1 (stereo not given)	–	66.32

Compound	Percent Effect (50 µM) [%]	Percent Effect (10 µM) [%]
CN(C)S(=O)(=O)CCNC1CCCNC1 (stereo not given)	23.13	–
CC(C)C(NC(=O)c1ccco1)C(=O)N1CCOCC1 (stereo not given)	-3.141	–
CCOCCN1CCN(CC(C)O)CC1 (stereo not given)	-13.93	–
COc1ccccc1CC#N	14.35	–
CCN(CC)C(=O)c1nnn(Cc2ccccc2)c1OC	–	-3.108
O=C(NCCn1cnc(C2CCCC2)cc1=O)c1ccc(=O)[nH]n1	–	-2.574
CNC(=O)CSCc1ccc2ccccc2n1	15.55	–
CC(C)CC(=O)Nc1cc(C(C)C)n[nH]1	12	–
Cn1c(C(C)(C)N)nc2ccccc21	4.322	–
O=C(c1ccc(-c2ccc(O)nc2)s1)N1CCCCCC1	–	59.06
O=C(CC1CC1)N1CCC2(CC1)CN(c1cccnc1)C(=O)CO2.O=C(O)C(F)(F)F	–	-21.74
CCOCC(=O)N(Cc1ccc(O)c(OC)c1)C1CC1	-4.406	–
O=C1c2ccc(F)cc2C(=O)N1Cc1ccno1	5.807	–
CCN(CC)CCNC(=O)c1cnc(C(C)(C)C)s1	–	0.3139
O=C(NCC(O)C1CC1)c1cccnc1C(F)(F)F (stereo not given)	-5.668	–
Cc1nn(C)c2c(NCc3cccnc3)nc(C(C)C)nc12	–	25.8
CNC(=O)C1CNC1	0.513	–
Cc1nc(N2CCN(c3ccccc3)CC2)c2c(n1)c(C)nn2C	–	52.19
CCN(CC)S(=O)(=O)c1cc2c3c(c1)c(C)cc(=O)n3CCC2	–	17.21
NCc1ccc(CO)cc1	0.7244	–
Cc1c(C(=O)N2CCCN(S(C)(=O)=O)CC2)cnn1C	–	-3.056
COc1ccccc1C1(CNc2snc(Cl)c2C#N)CCCC1	–	2.513
Cn1cc(C(N)=O)c(NCc2ccc(F)c(C#N)c2)n1	-8.67	–
COc1c(CNC2CCOc3c(Cl)cccc32)c(C(C)C)nn1C (stereo not given)	–	50.26
O=C(NCCN1CCCC1)Nc1cccc2cn[nH]c12	-2.677	–

Compound	Percent Effect (50 µM) [%]	Percent Effect (10 µM) [%]
CN(C)c1ncc2c(n1)CCCC2NC(=O)C1CC1 (stereo not given)	–	7.926
CN1C(=O)c2ccc(C(=O)N(Cc3cnn(C)c3)C3CC3)cc2C1=O	–	-5.009
CN(C)C(=O)NCCNc1cccc(Br)c1	-13.02	–
COc1ccc(NC(=O)CN)cc1Cl	1.653	–
CC(=O)Nc1cc(C2CC2)nn1-c1nc(C)c(C)c(=O)[nH]1	–	-13.24
Cn1ccc2ccc(NS(=O)(=O)C3CC3)cc2c1=O	65.83	–
CCCS(=O)(=O)N1CCC(NC(=O)c2cc3ccccc3s2)CC1	–	4.884
CC(C)c1cc(=O)[nH]c(C(C)(C)N)n1.Cl	–	21.75
N#Cc1ccc(C(=O)N2CCCO2)nc1	-1.519	–
Cc1ccc(-c2cccc(N3CCC(NC4CCOCC4)CC3)c2)cc1	–	36.9
NC(CC1CCCC1)c1ccc(Oc2ccccc2)cc1 (stereo not given)	–	55.94
Cc1ccc(Cl)cc1NC(=O)CN1CCNC(=O)C1	47.59	–
c1ccc(C2=NOC3(CCN(Cc4c[nH]c5ccccc45)CC3)C2)cc1	–	73.52
CC(Cn1cccn1)NC(=O)c1cncc(Br)c1 (stereo not given)	6.883	–
CC(C)NC(=O)CNCc1ccc(Br)o1	0.3067	–
Cc1cc(C2CCCN2)no1 (stereo not given)	-6.252	–
CCC(NC(=O)CCC(=O)OC)c1ccccc1 (stereo not given)	-2.759	–
Nc1c[nH]nc1C(=O)NCc1cccc(Cl)c1	95.75	–
COCC(=O)N[C@H]1CN(CCS(C)(=O)=O)C[C@@H]1C(C)C	-7.194	–
CCCS(=O)(=O)N1CCC(CC(=O)NC)CC1	-1.732	–
CCC(=O)NC(C)(C#N)C(C)C (stereo not given)	2.056	–
Cc1c[nH]nc1C1CCN(C(=O)C2CCOCC2)C1 (stereo not given)	–	9.496
NCCCNS(=O)(=O)c1ccc(Cl)cc1	-0.1272	–
CCN(CCO)Cc1ccc(Br)c2cccnc12	–	72.7
O=C([C@@H]1CCCN1)N1CCCC1c1cccnc1 (stereo not given in full)	-9.249	–
